Consider 38 sequences from the OligoGym collection.
Also: reference of the scale not given here.

The first assay concerns the target PHF23. As to the kind of experiment: pooled miR-30 sensor sort-seq; sequence = guide strand. To be noted: shRNA.
TTCTCTTGGATGACTTTGCTTT yielded a sensor-assay potency score (higher = more potent) of -0.308.
On the same count and under the same terms, under TAACTTCCGCTTCTTGCTCTTC stands -0.863.
On to TTGCCATCTCTTCTTCTTCTTC, for which the sensor-assay potency score (higher = more potent) was -0.747.

The next assay deals with PHF8. The assay is described as above. To be noted: shRNA.
As for TTGCTATCTTGGTTCGCCGAGA, the sensor-assay potency score (higher = more potent) is -0.723.
The sequence TTCAACACCAACACAACTGCCA registered a sensor-assay potency score (higher = more potent) of 0.225.
Take TTCTGCTTGAACGATGACCTGT: the sensor-assay potency score (higher = more potent) was found to be 0.147.
In turn, TTGAGCTGCATCTCGATGTTAA displayed a sensor-assay potency score (higher = more potent) of -0.768.
On the same count and under the same terms, under TTCCAAACTAATGACATTGAGG stands -0.716; under TTGGATAAACTCTTCACCCTTT, 0.593; under TTTGCTATCTTGGTTCGCCGAG, -0.492.
On the same count and under the same terms, under TCACACTCGATCATGAAGCGGG stands 0.234; under AACACTTGTAGCACTTGTCCAC, -0.0267.
Consider TTTCACAAAATCACCAAGCTTC, for which the sensor-assay potency score (higher = more potent) was determined as 0.0269.
With TTTGTCAGAACCAACATAGTGT, the sensor-assay potency score (higher = more potent) worked out at 0.088.
Still for that read-out and setting: under TTGCTTTCTGGAAAGAGCCTGT stands -0.163.

The next assay has as its target PIK3AP1. The assay is described as above. To be noted: shRNA.
In the case of TTGTCATCATATCTTCTTCTTC, the sensor-assay potency score (higher = more potent) is -0.605.
In the case of TTAAGGTCAACAGTCATGCTAT, the sensor-assay potency score (higher = more potent) is -0.337.
In turn, TTTAATGTGACTCTTGAGCATG returned a sensor-assay potency score (higher = more potent) of -0.893.
Turning to TACTCGTCGATGAACTGCCGCA, the sensor-assay potency score (higher = more potent) was -0.193.
The same measure, in the same setting: in the case of TTACTTGTGCTACTTGCTGTGC it was -0.439.
Consider TTCCTCTTTAATGTGACTCTTG, for which the sensor-assay potency score (higher = more potent) is -0.151.
TAGACGATGAGGATGTCGCATC: the sensor-assay potency score (higher = more potent) is -0.908.
On to TTCGATTAAGTCTTCATCCTTT, for which the sensor-assay potency score (higher = more potent) stood at 0.829.
Same read-out and setting: in the case of TTGCCTTCTAAAAACTTGCGGA it was -0.361; in that of TAGCCGTTTAAGATTTTCCTGC, -0.144.
On to AAGTCTAGGAACTCCTCGCTGT, for which the sensor-assay potency score (higher = more potent) came to 0.0251.
TTCTTCAGTCCATACTTCGCAG displayed a sensor-assay potency score (higher = more potent) of -0.885.

In another assay the target is PIK3R4. The assay is described as above. To be noted: shRNA.
In turn, TTGTCTCGCACATACTGCCTAA gave a sensor-assay potency score (higher = more potent) of -0.86.
TTATTTTCATATCTGAGCCAGC yielded a sensor-assay potency score (higher = more potent) of -0.787.
In the case of TATCTGAAAAATAACTCTCTAC, the sensor-assay potency score (higher = more potent) is -0.529.
The sequence TTACAGTAGACATCAGCTGTAC yielded a sensor-assay potency score (higher = more potent) of 0.0221.
For the sequence TTTTATTTAGCACTTGTTCAGG, the sensor-assay potency score (higher = more potent) was -0.266.
The sequence TAATAGCTTACAACCATCTTTT registered a sensor-assay potency score (higher = more potent) of -0.784.
TTTTGTAGCAGTCCTAACTGGC yielded a sensor-assay potency score (higher = more potent) of -0.0245.
On the same count and under the same terms, in the case of TTCAATTTTATTTAGCACTTGT it was 0.585.
Still for that read-out and setting: under TAAACTAGTCAAGTACATCTTA stands 0.418.
Take TTCCTTTAAAACACTGAGCAGA: the sensor-assay potency score (higher = more potent) was -0.752.
Sequence TAGCAAAGTAACAACTTTCTGC had a sensor-assay potency score (higher = more potent) of 0.5.
